Reference: the supplement of paper PMC10849652
Of roughly 8,800 targets only a part is listed; those with a hit were picked by preference. About 0.5% of all pairs of compound and target were hits. Values without a mark were called inactive.

What was measured:
Test in all cases: log2 fold change, soluble protein after heating vs DMSO (PISA); higher = thermal stabilisation; K562 lysate, 10 uM; active = over 0.2 and 3.5 SD of the protein, either way, in both replicates (recomputed)
[1] = compound: C1=CC=C(C=C1)[C@H](COC2=CC3=C(C=C2)NC(=O)N3)NC(=O)C4=CC=CN(C4=O)CC5=CC(=C(C=C5)F)F
Method in brief: (§1)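 K562 pellets were dounce-homogenised in PBS pH 7.4 with 1 mM MgCl2, and the crude extract at 1 mg/mL protein was treated with 10 μM compound for 30 min. Aliquots were heated for 3 min across 48°C-58°C, pooled, and brought to 0.5% NP-40 at 4°C; soluble protein was the supernatant after 21,000xg for 90 min. Soluble protein was quantified by TMTpro 16plex LC-MS/MS with channel sums equalised, and reported as log2 fold change in thermal stability against DMSO controls, with values from duplicates.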

[2] = compound: CC1=C(SC2=C1C(=N[C@H](C3=NN=C(N32)C)CC(=O)N)C4=CC=C(C=C4)Cl)C
Method in brief: as §1

[3] = compound: CC1=C2C(=CC=C1)N=C(N(C2=O)C3=CC=CC=C3C)CN4C=NC5=C(N=CN=C54)N
Method in brief: as §1

[4] = compound: Cc1sc2c(c1C)C(c1ccc(Cl)cc1)=N[C@@H](CC(=O)OC(C)(C)C)c1nnc(C)n1-2
Method in brief: as §1

[5] = compound: c1ccc([C@@H]2C[C@H]2NC2CCNCC2)cc1
Method in brief: as §1

UniProt Q9Y6R0, sequence (Q9Y6R0 whole entry, looked up): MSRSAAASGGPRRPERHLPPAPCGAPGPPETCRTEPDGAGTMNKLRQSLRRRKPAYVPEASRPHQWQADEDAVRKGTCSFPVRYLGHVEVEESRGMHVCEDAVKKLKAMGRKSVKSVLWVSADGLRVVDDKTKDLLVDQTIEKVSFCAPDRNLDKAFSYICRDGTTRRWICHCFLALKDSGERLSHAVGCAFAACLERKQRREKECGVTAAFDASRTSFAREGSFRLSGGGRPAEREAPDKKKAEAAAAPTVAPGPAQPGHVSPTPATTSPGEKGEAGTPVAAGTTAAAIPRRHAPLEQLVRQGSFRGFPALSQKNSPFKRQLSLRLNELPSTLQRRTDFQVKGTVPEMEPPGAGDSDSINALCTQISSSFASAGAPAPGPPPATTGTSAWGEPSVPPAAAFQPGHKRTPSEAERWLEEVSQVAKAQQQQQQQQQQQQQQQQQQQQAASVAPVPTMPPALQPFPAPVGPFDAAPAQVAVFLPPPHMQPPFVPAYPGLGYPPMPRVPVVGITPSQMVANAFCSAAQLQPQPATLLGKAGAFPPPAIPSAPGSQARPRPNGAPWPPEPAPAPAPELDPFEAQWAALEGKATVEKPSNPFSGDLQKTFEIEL
UniProt Q0ZGT2, sequence (Q0ZGT2 whole entry, looked up): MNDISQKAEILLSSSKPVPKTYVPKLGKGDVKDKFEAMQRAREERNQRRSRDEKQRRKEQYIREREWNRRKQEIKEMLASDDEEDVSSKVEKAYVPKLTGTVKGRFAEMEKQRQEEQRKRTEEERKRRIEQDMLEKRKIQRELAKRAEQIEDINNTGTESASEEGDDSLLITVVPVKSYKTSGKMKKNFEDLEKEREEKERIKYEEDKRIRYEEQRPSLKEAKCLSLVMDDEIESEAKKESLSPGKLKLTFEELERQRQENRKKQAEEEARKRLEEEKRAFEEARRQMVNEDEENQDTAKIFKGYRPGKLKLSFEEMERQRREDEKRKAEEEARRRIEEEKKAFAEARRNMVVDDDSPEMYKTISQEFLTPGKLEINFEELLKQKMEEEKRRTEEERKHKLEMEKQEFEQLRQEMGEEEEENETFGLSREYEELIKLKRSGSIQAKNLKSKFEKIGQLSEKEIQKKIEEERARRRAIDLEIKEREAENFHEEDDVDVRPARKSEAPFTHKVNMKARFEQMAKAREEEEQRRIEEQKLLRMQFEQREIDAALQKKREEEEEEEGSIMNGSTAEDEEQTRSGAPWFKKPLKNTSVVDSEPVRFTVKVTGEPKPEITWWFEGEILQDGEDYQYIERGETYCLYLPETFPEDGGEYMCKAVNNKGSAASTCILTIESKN
UniProt P35749, sequence (P35749 whole entry, looked up): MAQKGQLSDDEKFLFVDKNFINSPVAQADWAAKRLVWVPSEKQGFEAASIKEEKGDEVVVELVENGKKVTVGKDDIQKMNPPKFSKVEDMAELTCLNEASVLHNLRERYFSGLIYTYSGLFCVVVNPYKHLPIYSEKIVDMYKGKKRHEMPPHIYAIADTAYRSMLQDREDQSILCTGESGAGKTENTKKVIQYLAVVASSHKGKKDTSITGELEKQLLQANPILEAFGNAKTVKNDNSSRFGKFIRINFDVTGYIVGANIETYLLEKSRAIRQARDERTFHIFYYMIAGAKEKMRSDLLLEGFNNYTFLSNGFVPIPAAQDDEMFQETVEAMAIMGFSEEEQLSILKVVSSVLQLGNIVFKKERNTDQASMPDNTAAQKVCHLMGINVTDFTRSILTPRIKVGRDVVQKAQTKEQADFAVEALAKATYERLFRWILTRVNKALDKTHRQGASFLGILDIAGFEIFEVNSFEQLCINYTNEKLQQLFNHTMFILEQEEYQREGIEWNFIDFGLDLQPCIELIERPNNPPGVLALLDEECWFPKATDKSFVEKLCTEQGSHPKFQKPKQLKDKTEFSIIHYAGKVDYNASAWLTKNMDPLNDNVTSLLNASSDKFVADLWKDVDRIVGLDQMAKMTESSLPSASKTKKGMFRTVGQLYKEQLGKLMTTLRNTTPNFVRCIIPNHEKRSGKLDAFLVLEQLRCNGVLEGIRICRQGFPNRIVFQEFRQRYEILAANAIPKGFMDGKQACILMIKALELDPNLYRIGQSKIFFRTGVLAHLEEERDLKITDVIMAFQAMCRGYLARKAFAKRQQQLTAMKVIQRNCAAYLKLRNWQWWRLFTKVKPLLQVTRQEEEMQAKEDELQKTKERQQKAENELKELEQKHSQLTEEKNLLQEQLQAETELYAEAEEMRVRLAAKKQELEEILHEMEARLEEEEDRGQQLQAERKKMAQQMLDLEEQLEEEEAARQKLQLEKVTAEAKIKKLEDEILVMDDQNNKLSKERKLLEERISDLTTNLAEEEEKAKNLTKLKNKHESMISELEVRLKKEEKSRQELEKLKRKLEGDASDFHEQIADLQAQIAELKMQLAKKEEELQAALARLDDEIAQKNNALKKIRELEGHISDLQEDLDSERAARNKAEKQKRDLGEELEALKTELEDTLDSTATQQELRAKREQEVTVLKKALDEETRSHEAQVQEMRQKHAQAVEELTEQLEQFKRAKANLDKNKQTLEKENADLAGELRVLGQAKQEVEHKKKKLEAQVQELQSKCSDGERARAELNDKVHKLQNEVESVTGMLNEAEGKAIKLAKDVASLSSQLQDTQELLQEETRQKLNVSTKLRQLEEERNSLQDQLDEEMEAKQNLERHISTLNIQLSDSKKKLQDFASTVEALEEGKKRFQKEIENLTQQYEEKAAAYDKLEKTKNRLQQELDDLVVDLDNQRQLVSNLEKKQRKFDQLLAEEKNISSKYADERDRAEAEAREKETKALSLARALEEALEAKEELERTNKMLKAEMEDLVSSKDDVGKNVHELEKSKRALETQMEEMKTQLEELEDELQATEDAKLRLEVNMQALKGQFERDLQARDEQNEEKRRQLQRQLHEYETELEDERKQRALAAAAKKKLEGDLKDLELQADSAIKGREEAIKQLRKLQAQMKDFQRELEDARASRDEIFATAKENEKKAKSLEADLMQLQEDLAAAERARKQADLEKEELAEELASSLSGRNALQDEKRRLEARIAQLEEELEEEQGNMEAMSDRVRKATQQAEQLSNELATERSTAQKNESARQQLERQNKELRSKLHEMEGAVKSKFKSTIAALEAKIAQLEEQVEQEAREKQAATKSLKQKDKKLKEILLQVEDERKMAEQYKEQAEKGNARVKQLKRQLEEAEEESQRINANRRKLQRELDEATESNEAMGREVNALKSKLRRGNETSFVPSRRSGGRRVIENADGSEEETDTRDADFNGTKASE
UniProt O60829, sequence (O60829 whole entry, looked up): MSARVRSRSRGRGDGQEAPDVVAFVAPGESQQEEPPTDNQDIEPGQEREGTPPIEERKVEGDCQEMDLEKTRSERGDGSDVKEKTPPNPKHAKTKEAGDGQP
UniProt Q5TEU4, sequence (Q5TEU4 whole entry, looked up): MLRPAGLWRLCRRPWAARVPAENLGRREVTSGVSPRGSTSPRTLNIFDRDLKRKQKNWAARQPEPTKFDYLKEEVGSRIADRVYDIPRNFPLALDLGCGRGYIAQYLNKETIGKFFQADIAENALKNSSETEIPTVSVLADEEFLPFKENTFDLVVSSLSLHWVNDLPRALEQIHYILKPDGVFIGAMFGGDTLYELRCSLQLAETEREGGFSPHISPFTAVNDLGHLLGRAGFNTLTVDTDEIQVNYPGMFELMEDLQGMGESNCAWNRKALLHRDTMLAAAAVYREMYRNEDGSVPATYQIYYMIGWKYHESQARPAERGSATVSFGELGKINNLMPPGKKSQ
UniProt Q9NTK5, sequence (Q9NTK5 whole entry, looked up): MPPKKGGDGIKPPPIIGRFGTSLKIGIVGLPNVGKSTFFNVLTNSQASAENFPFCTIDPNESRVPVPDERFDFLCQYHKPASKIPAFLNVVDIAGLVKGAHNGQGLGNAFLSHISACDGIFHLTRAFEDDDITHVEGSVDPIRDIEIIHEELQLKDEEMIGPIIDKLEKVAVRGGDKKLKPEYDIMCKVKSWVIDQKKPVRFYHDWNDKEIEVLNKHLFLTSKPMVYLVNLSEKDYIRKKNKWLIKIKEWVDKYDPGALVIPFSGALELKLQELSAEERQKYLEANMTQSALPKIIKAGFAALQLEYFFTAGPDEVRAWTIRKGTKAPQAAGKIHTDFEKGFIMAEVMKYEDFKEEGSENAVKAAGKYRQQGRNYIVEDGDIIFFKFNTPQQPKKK
UniProt Q9BZ23, sequence (Q9BZ23 whole entry, looked up): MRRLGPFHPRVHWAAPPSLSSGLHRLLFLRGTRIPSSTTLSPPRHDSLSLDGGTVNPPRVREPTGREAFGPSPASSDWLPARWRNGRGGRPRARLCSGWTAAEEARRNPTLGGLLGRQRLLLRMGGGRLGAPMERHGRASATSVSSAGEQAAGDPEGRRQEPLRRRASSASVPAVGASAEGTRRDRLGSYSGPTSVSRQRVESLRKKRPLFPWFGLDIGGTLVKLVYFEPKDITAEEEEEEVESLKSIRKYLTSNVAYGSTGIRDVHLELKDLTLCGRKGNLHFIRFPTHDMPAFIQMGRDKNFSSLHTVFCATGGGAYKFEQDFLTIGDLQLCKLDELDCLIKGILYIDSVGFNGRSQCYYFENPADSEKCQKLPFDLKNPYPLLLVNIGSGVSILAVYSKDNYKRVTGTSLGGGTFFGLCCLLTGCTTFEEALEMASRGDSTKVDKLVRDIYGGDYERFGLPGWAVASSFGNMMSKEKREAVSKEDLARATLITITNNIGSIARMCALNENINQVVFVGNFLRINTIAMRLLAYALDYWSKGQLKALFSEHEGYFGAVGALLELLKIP
UniProt Q96IY1, sequence (Q96IY1 whole entry, looked up): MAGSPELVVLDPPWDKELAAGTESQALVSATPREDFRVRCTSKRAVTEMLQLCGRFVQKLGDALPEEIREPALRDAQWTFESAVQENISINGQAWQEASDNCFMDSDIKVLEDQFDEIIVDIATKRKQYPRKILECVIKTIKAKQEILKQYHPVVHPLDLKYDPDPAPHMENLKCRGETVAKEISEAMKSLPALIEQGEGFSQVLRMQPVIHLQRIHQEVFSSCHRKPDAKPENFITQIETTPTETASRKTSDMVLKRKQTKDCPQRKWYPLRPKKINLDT

NUP210 (UniProt Q8TEM1) showed a log2 fold change [1] of -0.101, a log2 fold change [2] of 0.07 and a log2 fold change [3] of 0.016. For the same target, the log2 fold change [4] was 0.04 and the log2 fold change [5] was 0.028.
Target OCRL (UniProt Q01968) has a log2 fold change [1] of 0.018, a log2 fold change [2] of 0.056 and a log2 fold change [3] of 0.003. The log2 fold change [4] was 0.013 and the log2 fold change [5] was -0.017.
OPA1 isoform 2 (UniProt O60313) was tested, and the log2 fold change [1] was -0.048, the log2 fold change [2] was 0.021 and the log2 fold change [3] was 0.038. It also gave a log2 fold change [4] of 0.005 and a log2 fold change [5] of 0.084.
With NUMBL (UniProt Q9Y6R0) the log2 fold change [1] was -0.047, the log2 fold change [2] was 0.038 and the log2 fold change [3] was 0.039. The log2 fold change [4] was -0.096 and the log2 fold change [5] was -0.012.
Target OLA1 (UniProt Q9NTK5) has a log2 fold change [1] of -0.001, a log2 fold change [2] of 0.04 and a log2 fold change [3] of 0. It also gave a log2 fold change [4] of 0.011 and a log2 fold change [5] of 0.022.
In the case of NEXN (UniProt Q0ZGT2), the log2 fold change [1] is reported as -0.31, the log2 fold change [2] is reported as 0.335 and the log2 fold change [3] is reported as 0.271. The log2 fold change [4] was -0.083 and the log2 fold change [5] was -0.22.
Work on NSUN2 (UniProt Q08J23) yielded a log2 fold change [1] of -0.016, a log2 fold change [2] of 0.011 and a log2 fold change [3] of -0.009. For the same target, the log2 fold change [4] was 0.021 and the log2 fold change [5] was 0.019.
Target NSL1 (UniProt Q96IY1) has a log2 fold change [1] of 0.028, a log2 fold change [2] of 0.012 and a log2 fold change [3] of -0.001. It also gave a log2 fold change [4] of 0.053 and a log2 fold change [5] of -0.014.
NUMB (UniProt P49757) gave a log2 fold change [1] of 0.001, a log2 fold change [2] of 0.034 and a log2 fold change [3] of 0.009. For the same target, the log2 fold change [4] was 0.004 and the log2 fold change [5] was -0.032.
NELFA (UniProt Q9H3P2) showed a log2 fold change [1] of -0.055, a log2 fold change [2] of 0.033 and a log2 fold change [3] of -0.022. It also gave a log2 fold change [4] of -0.037 and a log2 fold change [5] of 0.054.
NQO1 (UniProt P15559) was tested, and the log2 fold change [1] was 0.433 (active), the log2 fold change [2] was 0.025 and the log2 fold change [3] was 0.223. The log2 fold change [4] was -0.008 and the log2 fold change [5] was -0.016.
PANK2 (UniProt Q9BZ23) gave a log2 fold change [1] of 0.024, a log2 fold change [2] of 0.081 and a log2 fold change [3] of -0.021. It also gave a log2 fold change [4] of 0.019 and a log2 fold change [5] of -0.077.
In the case of NCAPH2 (UniProt Q6IBW4), the log2 fold change [1] is reported as 0.027, the log2 fold change [2] is reported as -0.001 and the log2 fold change [3] is reported as 0.035. It also gave a log2 fold change [4] of -0.005 and a log2 fold change [5] of 0.024.
Work on MRPS31 (UniProt Q92665) yielded a log2 fold change [1] of -0.019, a log2 fold change [2] of -0.048 and a log2 fold change [3] of 0.046. The log2 fold change [4] was 0.014 and the log2 fold change [5] was 0.014.
NDUFAF5 (UniProt Q5TEU4) gave a log2 fold change [1] of 0.078, a log2 fold change [2] of 0.016 and a log2 fold change [3] of 0.026. For the same target, the log2 fold change [4] was -0.174 and the log2 fold change [5] was 0.004.
In the case of MYH11 isoform 2 (UniProt P35749), the log2 fold change [1] is reported as 0.037, the log2 fold change [2] is reported as -0.021 and the log2 fold change [3] is reported as 0.004. The log2 fold change [4] was -0.065 and the log2 fold change [5] was 0.025.
Work on MRPL58 (UniProt Q14197) yielded a log2 fold change [1] of 0.011, a log2 fold change [2] of 0.029 and a log2 fold change [3] of 0.075. It also gave a log2 fold change [4] of -0.002 and a log2 fold change [5] of 0.081.
With ORC3 (UniProt Q9UBD5) the log2 fold change [5] was -0.276.
Work on MYOM1 (UniProt P52179) yielded a log2 fold change [1] of -0.012, a log2 fold change [2] of 0.088 and a log2 fold change [3] of -0.111. For the same target, the log2 fold change [4] was -0.135 and the log2 fold change [5] was -0.079.
With NUDT6 (UniProt P53370) the log2 fold change [3] was -0.222 and the log2 fold change [4] was 0.009.
In the case of NPLOC4 (UniProt I3L3I1), the log2 fold change [1] is reported as -0.041, the log2 fold change [2] is reported as 0.2 and the log2 fold change [4] is reported as -0.101.
For PAGE4 (UniProt O60829), the log2 fold change [1] was 0.024, the log2 fold change [2] was -0.11 and the log2 fold change [4] was -0.143. It also gave a log2 fold change [5] of 0.118.
Work on NOCT (UniProt Q9UK39) yielded a log2 fold change [4] of 0.021.
With NR2F2 (UniProt P24468) the log2 fold change [1] was -0.082, the log2 fold change [2] was -0.117 and the log2 fold change [4] was -0.008. The log2 fold change [5] was 0.082.
In the case of PAXBP1 (UniProt Q9Y5B6), the log2 fold change [1] is reported as -0.004, the log2 fold change [2] is reported as -0.026 and the log2 fold change [3] is reported as 0.026. It also gave a log2 fold change [4] of 0.057 and a log2 fold change [5] of 0.001.
